PubChem BioAssay

Assay: compounds binding Alexa647 anti-His antibody – biochemical, small-molecule microarray, 635 nm fluorescence, artefact control for SMM control protein annotation, primary screen (AID 1128);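 further: score merges feature fluorescence with signal-to-noise for each printed compound spot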
Conditions: higher = more signal

Row | SMILES | composite z-score
1 | NCCCCCNC(=O)[C@@H]1C[C@@H]2C(=O)N3CCC[C@H]3C(=O)N2[C@@H]1c1cccc(OCCO)c1 | 1.83
2 | C=CC[C@]1(C(=O)NCc2ccccc2)N=C(c2ccc(OCCCO)cc2)O[C@H]1c1ccccc1 | -0.158
3 | COCCOC(=O)N1C(=O)[C@@]2(c3cc(C#CCNC(N)=O)ccc31)[C@H](c1ccc(O)cc1)N1[C@H](c3ccccc3)[C@H](c3ccccc3)OC(=O)[C@H]1[C@@H]2C(=O)N1CCCCCCC1 | 0.127
4 | O=C1[C@H]2[C@H]3[C@H](O)[C@H](O)CC(=NO[C@@H]4O[C@H](CO)[C@@H](O)[C@H](O)[C@H]4O)[C@@H]3CC[C@H]2C(=O)N1Cc1ccc2c(c1)OCO2 | 0.715
5 | O=C1[C@H]2[C@H]3[C@H](O)[C@H](O)CC(=NOCc4ccccc4)[C@@H]3CC[C@H]2C(=O)N1C1CCCCC1 | 0.157
6 | O=C1[C@H]2[C@H]3[C@H](O)[C@H](O)CC(=NO[C@@H]4O[C@H](CO)[C@@H](O)[C@H](O)[C@H]4O)[C@H]3CC[C@H]2C(=O)N1Cc1ccc2c(c1)OCO2 | 1.01
7 | O=C(NN=C1C[C@@H](O)[C@@H](O)[C@@H]2[C@@H]3C(=O)N(c4cccc(Oc5ccccc5)c4)C(=O)[C@@H]3CC[C@H]12)OCc1ccccc1 | 1.22
8 | CC(C)CON=C1C[C@@H](O)[C@@H](O)[C@@H]2[C@@H]3C(=O)N([C@@H](C)c4ccccc4)C(=O)[C@@H]3CC[C@H]12 | 0.728
9 | CC(=O)O[C@H]1C2=C(C(=O)[C@@H]3O[C@@H]31)[C@H]1C(C)O[C@@H]2[C@@]23C(=O)[C@@H]4O[C@@H]4[C@@H](O)C2=CO[C@H](C)[C@@H]13 (stereo partly specified) | 0.0831
10 | CC(C)(C)N1C(=O)[C@H]2[C@H]3[C@H](O)[C@H](O)CC(=NOCc4ccccc4)[C@@H]3CC[C@H]2C1=O | 0.94
11 | O=C1[C@H]2[C@H]3[C@H](O)[C@H](O)CC(=NOC[C@@H](O)COCc4ccco4)[C@H]3CC[C@H]2C(=O)N1c1cccc(Oc2ccccc2)c1 | -0.304
12 | CC(C)=CCCC(C)=CCON=C1C[C@@H](O)[C@@H](O)[C@@H]2[C@@H]3C(=O)N(C[C@@H]4CCCO4)C(=O)[C@@H]3CC[C@@H]12 | 0.875
13 | Cc1ccc(S(=O)(=O)N[C@@H]2COC(=O)[C@H](C)COC(=O)CC=C[C@H]2C)cc1 | -0.419
14 | CCc1cc2c(nc1CC)CCN(CCC(C)=NO[C@@H](C)c1cc(-c3c(C)cc(C)cc3C)no1)C2 | 0.0635
15 | CC(=O)OC[C@H]1O[C@@H](ON=C(C)CCN2CCc3nc(-c4ccccc4)c(-c4ccccc4)cc3C2)[C@H](OC(C)=O)[C@@H](OC(C)=O)[C@@H]1OC(C)=O | -0.116
16 | Cc1ccc(S[C@]2(C(=O)NCC(F)(F)F)CC(=O)N(Cc3ccccc3Cl)[C@@H]2c2ccc(CO)cc2I)cc1 | -1.18
17 | CO[C@@H]1COC(=O)CC=C[C@@H](C)COC(=O)[C@H](COCc2ccccc2)NC(=O)CC=C[C@H]1C | -0.105
18 | O[C@@H](Cc1ccccc1)[C@H]1C2C=CCCC(c3ccccc3)=C2CN1Cc1cccc(Cl)c1 (stereo partly specified) | 0.607

Row | SMILES | composite z-score
19 | CC(=O)OC[C@H]1O[C@H](CCON=C[C@@H](C)[C@H](OCc2ccccc2)C(C)C)C=C[C@@H]1OC(C)=O | -0.508
20 | CC1(C)OCC(C(O)C2=CCCCC2=O)CO1 (stereo unspecified) | 0.485
21 | CO[C@@H]1COC(=O)CC=C[C@@H](C)[C@@H]2C=C[C@H](O)[C@@H](COC(=O)[C@H](C)NC(=O)CC=C[C@H]1C)O2 | 1.85
22 | CCCCCN1CC=CC23O[C@@H]4C=CCOC(=O)[C@@H]4[C@H]2C(=O)N(CCCCCCO)[C@@H]3C1=O (stereo partly specified) | 0.309
23 | COCCCNC(=O)[C@@]1(C)c2ccccc2C(=O)N(Cc2ccc(OC(F)(F)F)cc2)[C@H]1c1ccc(CO)cc1 | -0.95
24 | CC(C)[C@@H](OCc1ccccc1)[C@H](C)C=NO[C@H](C)c1cn([C@H](CO)Cc2ccccc2)nn1 | 0.424
25 | c1ccc(C2NCCc3c2[nH]c2ccccc32)cc1 (stereo unspecified) | 0.191
26 | O=C1NC(=O)C2C1C=CC(C(O)Cc1ccccc1)N2Nc1ccccn1 (stereo unspecified) | 0.596
27 | CCOC(=O)[C@H](Cc1ccccc1)NC(=O)CCC1CC(OC(=O)NCCc2ccc(F)cc2)CC2(CCCC(COC(=O)NCC(c3ccccc3)c3ccccc3)O2)O1 (stereo partly specified) | 0.999
28 | COCCOC(=O)N1C(=O)[C@@]2(c3cc(C#Cc4ccc(OC)cc4)ccc31)[C@H](C(=O)N1CCN(c3ncccn3)CC1)[C@H]1C(=O)O[C@H](c3ccccc3)[C@H](c3ccccc3)N1[C@@H]2c1ccc(OCCO)cc1 | 0.233
29 | CC(=O)OC[C@H]1O[C@@H](ON=C[C@@H](C)[C@H](OCc2ccccc2)C(C)C)[C@H](OC(C)=O)[C@@H](OC(C)=O)[C@@H]1OC(C)=O | 0.133
30 | COC(=O)CC=C[C@@H](C)[C@@H](C=NO[C@H](C)c1cn([C@@H]2COC[C@H]2O)nn1)OC | 1.19
31 | CC(CCN1CCc2nc(-c3ccccc3)c(-c3ccccc3)cc2C1)=NOC(C)CN1CCCCc2nc(C)c(C)cc21 (stereo unspecified) | 0.605
32 | CC(=O)OC[C@H]1O[C@H](C#CCCCc2ccccc2)C=C[C@@H]1OC(C)=O | 0.451
33 | CCOc1ccc(N2C(=O)/C(=C/C=C/c3ccccc3OC)S(=O)(=O)C2c2cccc([N+](=O)[O-])c2)cc1 (stereo unspecified) | -0.359
34 | COC(=O)[C@@H]1N=C(c2ccc(OCCCO)cc2)O[C@@H]1c1ccccc1N=[N+]=[N-] | 1.99
35 | CCN1C(=O)[C@H]2[C@H]3[C@H](O)[C@H](O)CC(=NOC(C)CN4CCCCc5nc(C)c(C)cc54)[C@@H]3CC[C@H]2C1=O (stereo partly specified) | 2.1
36 | CC(C)(C)OC(=O)CC[C@]1(C(N)=O)COC(c2ccc(OCCCO)cc2)=N1 | 1.3
